The entries come from a sample that favours hits as a whole.
AmpC detergent: blocks E. coli AmpC beta-lactamase in detergent assay; actives 0.041% (n = 370,000); P00811; Potency, µM (series often up to 114 µM), inactives show at the highest dose activity change, negative = inhibition, actives largely listed as inhibitors; AmpC hydrolysis of nitrocefin, absorbance 480 nm, 0.01% Triton;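 also: potency is read from the fitted curve at half-maximal effect; 0% = no-compound wells and -100% = no-enzyme wells; nearly all actives have a fitted effect of over 25% in size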
Target sequence (P00811 whole entry, looked up): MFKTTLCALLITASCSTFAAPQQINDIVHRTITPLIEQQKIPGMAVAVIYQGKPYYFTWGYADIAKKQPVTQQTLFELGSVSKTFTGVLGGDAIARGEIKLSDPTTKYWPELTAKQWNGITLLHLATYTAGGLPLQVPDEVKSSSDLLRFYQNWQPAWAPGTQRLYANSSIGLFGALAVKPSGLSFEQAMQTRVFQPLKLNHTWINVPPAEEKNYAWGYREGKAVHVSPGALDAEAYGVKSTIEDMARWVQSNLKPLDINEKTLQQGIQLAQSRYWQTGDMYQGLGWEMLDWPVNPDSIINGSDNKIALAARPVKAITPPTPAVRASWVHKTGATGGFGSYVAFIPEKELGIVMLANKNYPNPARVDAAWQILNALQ
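20 mM phosphate pH 7.0 + 0.01% (detergent screen) or 0.0001% Triton X-100; 5.3 nM AmpC reagent; cpd preinc 15 min RT; nitrocefin (800 uM stock) to start; A480 q20 s × 4 min; Activity was normalised to no-enzyme and no-compound control wells.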
SARS PLpro yeast: blocks SARS-CoV papain-like protease in a yeast assay; S. cerevisiae expressing SARS-CoV PLpro, growth rescue; Potency, µM (top dose mostly 32.9 µM), inactives show top-dose activity, positive = growth rescue, hits mostly activators; actives 0.19% (n = 330,000); AID 485353; calls by dose curve; also: potency is read from the fitted curve at half-maximal effect; 0% is about no effect; nearly all actives have a fitted effect of over 55% in size
AmpC inh no detg: blocks E. coli AmpC beta-lactamase in detergent-free assay; AmpC nitrocefin hydrolysis, absorbance 480 nm, 0.0001% Triton; P00811; AID 485341; Potency, µM (doses to about 57.1 µM), for the others: at the highest dose activity change, negative = inhibition, hits mostly inhibitors; actives 0.52% (n = 330,000);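 also: potency is read from the fitted curve at half-maximal effect; plate controls were no compound for no effect and no enzyme for full effect; nearly all actives have a fitted effect of over 20% in size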
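AmpC (5.3 nM in the dispensed reagent) in 20 mM phosphate pH 7.0 with 0.01% (detergent screen) or 0.0001% Triton X-100 was preincubated with compounds for 15 min at room temperature. Nitrocefin was then added from an 800 uM solution, and hydrolysis was followed at 480 nm.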
Shiga inhibitor: blocks Shiga toxin action in Vero cells. Vero cells, Shiga toxin protein synthesis inhibition reporter. inhibition, % at 38.7 µM. actives 9.2% (n = 290,000). AID 2315; in the data active = inhibition mostly above about 28%, no sharp cut-off; inactive = mostly below about 43%; also: 0% is about no effect
Cycloheximide cs: counter-screen hit for Shiga toxin inhibitors, cycloheximide; cell reporter, cycloheximide protein synthesis inhibition counterscreen; max response, %; actives 12% (n = 300,000); AID 2314; in the data active = max response mostly above about 13%, no sharp cut-off; inactive = mostly below about 14%; also: read at 38.3 µM for the half of the compounds with a filed dose; 0% is about no effect
AMA1 RON2 block: disrupts binding of P. falciparum AMA1 to RON2; Potency, µM (doses to about 58.2 µM), inactives show at the highest dose activity change, negative = inhibition, usual class: inhibitors; AlphaScreen AMA1-biotinylated RON2 peptide binding; actives 0.2% (n = 360,000);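 also: potency is read from the fitted curve at half-maximal effect; 0% = vehicle wells and -100% = peptide control; nearly all actives have a fitted effect of over 45% in size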
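AMA1 (3D7) with his tag at 25 nM final met compounds first, then biotinylated RON2 peptide at 25 nM; detection used donor plus acceptor beads, 10 µg/mL apiece, read by AlphaScreen after 30 min at room temperature.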
Active calls of the source: *; ? = inconclusive; nt = not tested or not shown; [ ] = remark or other dose. Unless noted, calls follow the shape of the dose curve; as a rule, active = well fitted curve in the direction sought with a large enough effect; inconclusive = small, poorly fitted or top-dose-only effect, or another doubt; inactive = no such curve, though single readings can be large; an effect the other way counts as inactive or inconclusive.

SMILES	AmpC detergent	SARS PLpro yeast	AmpC inh no detg	Shiga inhibitor	Cycloheximide cs	AMA1 RON2 block
O=C(/C=C/c1cccc([N+](=O)[O-])c1)NC(=S)Nc1ccc(CN2CCOCC2)cc1	?	3%	-6%	-3	-1	20%
COc1cc(CNc2ccccc2Oc2cc(=O)n(C)c(=O)n2C)cc(OC)c1OC	0%	7%	117%	3	5	12%
S=C(Nc1ccccc1)N1CCc2ccccc21	?	1%	-30%	nt	14*	-11%
O=C(Nc1ccccc1)C1=C[C@@H](C2CC2)C[C@@H](OCCCCO)O1	5%	-2%	-4%	58*	55*	-2%
Cc1cccc(NC(=O)c2ccc3c(c2)CCN3S(C)(=O)=O)c1C	-9%	4%	-3%	nt	18*	-2%
O=C(O)c1ccc(N2CCc3ccccc32)c([N+](=O)[O-])c1	-16%	1%	-30%	-4	-5	-3%
CCCCCCn1c2c(c(=N)c3c1CCC3)CCC2	-11%	-6%	22%	-6	-1	19%
CS(=O)(=O)NCCNc1ccc(C(F)(F)F)cc1[N+](=O)[O-]	2%	-1%	-2%	-13	-1	-4%
O=C(N/N=C/c1ccncc1)c1ccccc1	-1%	1%	-11%	55*	21*	1%
Cc1ccc(/C=C/C(=O)c2ccc(O)cc2)cc1	4%	-5%	-37%	49*	28*	7%
CCCCc1nc2cc(C(=O)N3CCCCC3COC)ccc2o1 (centres undefined)	?	3%	48%	87*	35*	24%
CCOC(=O)c1cnc(SC)nc1N	-6%	-1%	-4%	-3	17*	1%
COc1ccc(N(C(=O)c2ccco2)C(C(=O)NC2CCCC2)c2ccc(N(C)C)cc2)cc1OC (centres undefined)	?	15%	79%	14	7	-3%
O=C(NCCCn1ccnc1)c1cn(-c2ccccc2)nc1-c1ccccc1	-5%	nt	nt	22	12	18%
Nc1c(Cl)ncnc1N/N=C/c1ccnc2ccccc12	-12%	-8%	-20%	20	10	56%
S=C(Nc1ccccc1)N1CCN(C2CCCCC2)CC1	?	1%	-2%	-2	1	-5%
CC(C)C1N=C2c3ccccc3N=C(SCC(=O)NCc3ccc(F)cc3)N2C1=O (centres undefined)	-3%	nt	nt	nt	nt	nt
O=C(N/N=C/c1cc(Br)c(O)c(Br)c1O)c1ccc2c(c1)OCCO2	-1%	?	-24%	73*	29*	-4%
CC(/C=N/NC(=O)c1ccccc1C)=C\c1ccccc1	nt	nt	nt	nt	nt	10%
COc1ccc(-n2ccnc2SCC(=O)Nc2ccc3c(c2)OCO3)cc1	2%	nt	nt	nt	nt	nt
CC(C)(C)NC(=O)Cn1nnnc1-c1nonc1N	-13%	2%	-4%	3	13	7%
O=C(/C=C/Nc1ccc(F)c(F)c1)c1ccc(Br)cc1	-7%	9%	-33%	93*	57*	5%
Cc1ccc(-n2c(C)cc(/C=c3/sc4nc5ccccc5n4c3=O)c2C)cc1	-1%	-5%	-3%	87*	35*	3%
COc1ccc(CC(=O)NCC(=O)N=Nc2c(O)[nH]c3ccccc23)cc1	3%	-6%	-24%	-9	10	-5%
c1ccc(-n2cnnc2SCc2cn3ccsc3n2)cc1	-15%	14%	-18%	-1	-2	-6%
SMILES	AmpC detergent	SARS PLpro yeast	AmpC inh no detg	Shiga inhibitor	Cycloheximide cs	AMA1 RON2 block
O=C1CCCc2nc(N3CCN(C(=O)c4ccco4)CC3)ncc21	-14%	-7%	-19%	25*	20*	20%
Cc1cccnc1NC(=O)c1cccc(S(=O)(=O)NCc2ccccc2)c1	-15%	4%	-20%	nt	nt	0%
Brc1cc2c(cc1CN1CCN(c3ccccc3)CC1)OCCO2	5%	-2%	-4%	7	-2	7.9µM*
CCCCOC(=O)c1ccc(OC(=O)N2CCOCC2)cc1	-11%	4%	28%	33	29*	-2%
Clc1ccc(Cn2ccc(C3CC3)n2)cc1	1%	2%	11%	66*	31*	-11%
O=C(C1CC(c2ccccc2O)=NO1)N1CCCC1 (centres undefined)	-1%	-1%	-13%	78*	38*	30%
CCOC(=O)N1CCN(C(=O)c2ccc(C#CC3(O)CCCCC3)cc2)CC1	3%	2%	46%	41*	31*	16%
CC(C)c1nc2sc3c(=O)n(N)cnc3c2c2c1COC(C)(C)C2	?	-8%	-14%	-12	5	14%[11.6 µM]
O=C(c1ccc(-c2ccccc2)cc1)N1CCN(c2ccccc2)CC1	-3%	1%	-25%	28	13*	-1%
O=C(Nc1ccc2oc(-c3cc(Br)ccc3Cl)nc2c1)c1ccc2ccccc2c1	-2%	nt	nt	nt	nt	nt
CC(=O)Nc1ccc(C2C(=O)c3ccccc3C2=O)cc1	-1%	8%	74%	68*	24*	1%
Cc1cc(C(=O)CCl)c(C)n1Cc1ccco1	2%	?	-9%	43	21	-1%
Cc1nn2c(-c3ccccc3)ccnc2c1Br	-8%	0%	-17%	4	-2	48%
COC1CCN(C(=O)c2cc(COc3cc(C)ccc3C)on2)CC1	nt	nt	nt	nt	nt	2%
O=C(NC12CC3CC(CC(C3)C1)C2)c1cccc(OC(F)F)c1	-6%	-5%	-26%	72*	42*	2%
C/C(N)=C(/C#N)C(=O)COC(=O)c1cc(-c2ccc(Br)cc2)nc2ccccc12	-9%	13%	25%	6	13*	-3%
COc1ccc(O)c(/C=N/c2nc3ccccc3n2C)c1	-15%	6%	-12%	-3	1	2%
Cc1ccc(C)c(NC(=O)CCC(=O)N/N=C/c2ccc3c(c2)OCO3)c1	7%	1%	-6%	42	20*	23%
FC(F)(F)c1nc(SCc2ccc(Cl)cc2Cl)n[nH]1	4%	-7%	-30%	28	20*	10%
CC(C)Sc1nc2c(c(=O)n1C)SC(C)C2 (centres undefined)	?	-9%	-11%	9	11	-3%
O=C(Nc1cccc(O)c1)c1ccc(NC(=O)c2cccs2)cc1	11%	8%	-37%	130*	74*	0%
Cc1cc(C)cc(OCC(=O)NNC(=O)C2CCCO2)c1 (centres undefined)	3%	1%	-4%	28	6	63%
Cc1cccc(C)c1OCc1nnc(SCC(=O)Nc2ccc(N3CCOCC3)cc2)o1	-1%	0%	-5%	-22	-6	4%
COc1ccccc1C(=O)Nc1ccc(N2CCCCC2)cc1	-16%	-3%	-7%	65*	45*	?

High-throughput results as filed in PubChem.
